The source of these data is ChEMBL document CHEMBL3988442, “University of Dundee, Small-Polar-MMV Screening Library” (2021).

The campaign covered roughly 48,000 compounds. About 13,000 (27%) showed an effect of 50% or more. Some of the results follow.

The assay relates to Wolbachia pipientis. Description: Anti-Wolbachia Cell-Based Screen. In kind it is functional. The settings on record: 5 µM. On the set-up: scale not given: in the data most compounds retested in dose-response had high values.
Take `CCn1cc(SCC(=O)N2CCCC(O)(CO)C2)c2ccccc21` (centres undefined): the “Percent Effect” value is given as -16.21%.

Consider `CCCc1nc(CN2CCCC2Cn2cncn2)cs1` (centres undefined), for which the “Percent Effect” value was 0.1257%.

Consider `O=C(Cc1cccnc1)N1CCC2(CCN(CC3CCCCC3)C2)CC1.O=C(O)C(F)(F)F.O=C(O)C(F)(F)F`, for which the “Percent Effect” value is reported as 8.236%.

On to `COc1cccc2c1OCC(CNC(=O)Cc1cnccn1)C2` (centres undefined), for which the “Percent Effect” value was -6.368%.

`CC(=O)NCCCNCc1cc(F)ccc1Br`: the “Percent Effect” value is on record as 10.59%.

For `Cc1c(C(=O)O)sc2nc(C(F)(F)F)ccc12`, the “Percent Effect” value came out at -2.496%.

`Cc1ccc(Oc2ncccc2C(=O)N(C)CCCN(C)C)cc1`: the “Percent Effect” value is on record as 116.5%.

With `CN(C)C(=O)CN1CCC2(CCCN(Cc3ccsc3)C2)C1=O` (centres undefined), the “Percent Effect” value was determined as -8.794%.

As to `COc1ccc(CN2CCCCC2Cn2nc(C)nc2C)cc1F` (centres undefined), the “Percent Effect” value is 112.6%.

With `O=C(N[C@@H]1CN(c2ncccn2)C[C@@H]2CCCO[C@@H]21)c1cnccn1.O=C(O)C(F)(F)F`, the “Percent Effect” value is -32.47%.

Consider `COc1ncc(C(=O)NCc2ccccc2)cn1`, for which the “Percent Effect” value was -10.01%.

Regarding `COc1ccc(Br)cc1SCCS(C)(=O)=O`, the “Percent Effect” value was 106.5%.

With `COc1ccccc1N1CCC(CNCc2c(C)nn(C)c2OC)C1` (centres undefined), the “Percent Effect” value is reported as -29.19%.

As for `COc1cc(CNC(=O)C2CC(=O)N(C(C)C)C2)ccn1` (centres undefined), the “Percent Effect” value stood at -0.8085%.

For the molecule `Cn1ccnc1CNc1nccc(-c2ncnn2C)n1`, the “Percent Effect” value was 23.33%.

Regarding `O=C(CCc1nccs1)N1CCN(c2ccccc2F)CC1`, the “Percent Effect” value is on record as -6.443%.

As for `COc1ccc(CN2C[C@@H](CN(C)C)[C@@H](CO)C2)cc1OC`, the “Percent Effect” value is 17.76%.

`CN(C)c1ccc(C(=O)N2CCCC2c2ccc(Cl)cc2)cc1` (centres undefined): the “Percent Effect” value was 5.929%.

Take `CCN1Cc2ccccc2CC2(CCN(CC3CCC3)CC2)C1=O`: the “Percent Effect” value is reported as 112.5%.

As for `CC(C)NC(=O)N1CCC2(CC1)Cc1ccccc1CNC2=O`, the “Percent Effect” value is given as 106.4%.

Regarding `O=C1N(Cc2cccc(F)c2)CCC12CCCN(c1ncc(F)cn1)C2` (centres undefined), the “Percent Effect” value was 102%.

`CCc1nc(CN2CCCN(C(=O)COC(C)C)CC2)cs1`: the “Percent Effect” value stood at 23.5%.

Turning to `CC(=O)NCC(=O)N1CCc2nc(-c3ccccc3)nc(C)c2CC1`, the “Percent Effect” value worked out at -15.18%.

As for `CCc1nc(CCNC(=O)C2CCOC2)sc1C` (centres undefined), the “Percent Effect” value is listed as -3.855%.

Take `N#Cc1cnc(NCc2cccc(C(=O)N3CCCC3)c2)c(Cl)c1`: the “Percent Effect” value was -5.94%.

Consider `O=C1O[C@@H]2CN(Cc3cccc(O)c3)C[C@@H]2N1CCCN1CCOCC1`, for which the “Percent Effect” value is recorded as 15.85%.

Regarding `Cc1cc(CNC(=O)NCc2cccs2)ccc1S(C)(=O)=O`, the “Percent Effect” value is recorded as -12.59%.

Consider `Cc1cc(N2CCC(N(C)Cc3cccnc3)C2=O)n(C)n1` (centres undefined), for which the “Percent Effect” value is recorded as 5.804%.

Turning to `Cc1nc(C)n(CC2CN(CC(=O)NC3CCCC3)CCO2)n1` (centres undefined), the “Percent Effect” value amounted to 112.4%.

With `Cc1cnc(N2C[C@@H]3CCN(CC(=O)N(C)C)C(=O)[C@H]3C2)nc1.O=C(O)C(F)(F)F`, the “Percent Effect” value was -29.89%.

On to `O=C1CN(C(=O)c2ccc(Cl)cc2)CC(O)CN1Cc1cccs1` (centres undefined), for which the “Percent Effect” value amounted to 98.52%.

In the case of `N#Cc1nccnc1N1CCC(Cc2ccccc2)C1` (centres undefined), the “Percent Effect” value was -1.044%.

With `c1cncc(NCCCNC2CCSC2)c1` (centres undefined), the “Percent Effect” value came to 8.573%.

On to `CN(CCO)Cc1nnc(C2CCN(C(=O)c3cccn3C)CC2)n1C`, for which the “Percent Effect” value is -1.148%.

Turning to `O=C1OCCN1Cc1cc(C(F)(F)F)ccc1F`, the “Percent Effect” value is -10.76%.

On to `CCCn1cc(-c2ccnc(NC3CCc4ccccc43)n2)c(C)n1` (centres undefined), for which the “Percent Effect” value is reported as -0.7424%.

Consider `CC(=O)N(C)Cc1ccccc1NCc1c(C)noc1C`, for which the “Percent Effect” value is reported as 25.91%.

As for `Clc1cccc2c3c([nH]c12)CCN(Cc1cc2n(n1)CCCNC2)C3`, the “Percent Effect” value is recorded as -3.179%.

Consider `O=C(CN(Cc1ccco1)C1CC1)Nc1ccc(Br)cn1`, for which the “Percent Effect” value came out at 5.807%.

For the molecule `CC(=O)Nc1ccc2nn(C(C)C)cc2c1`, the “Percent Effect” value stood at 3.305%.

As for `CC(C)(C)c1nnc(CN2CCN(S(C)(=O)=O)CC2)o1`, the “Percent Effect” value came to 12.09%.

On to `CS(=O)(=O)NCc1cn2c(n1)CN(Cc1ccoc1)CC2.O=C(O)C(F)(F)F`, for which the “Percent Effect” value amounted to 2.843%.

Regarding `CC(=O)N1CCO[C@@H]2CN(Cc3ccccc3Cl)C[C@@H]2C1.O=C(O)C(F)(F)F`, the “Percent Effect” value is 111.8%.

`O=C(NCCc1ccn(-c2ccccc2)n1)N1CCSCC1`: the “Percent Effect” value is 87.95%.

As for `CCC[C@@H]1CN(C(=O)c2c(F)ccc(C)c2Cl)C[C@H]1C(=O)O`, the “Percent Effect” value is listed as 10.65%.

With `Cc1nc(O)cc(CCNC(=O)CC[C@@H]2CCCN3CCCC[C@H]23)n1`, the “Percent Effect” value is on record as -10.54%.

Take `CC(C)Oc1ccc(C(=O)Nc2nncs2)cn1`: the “Percent Effect” value was -3.461%.

For the molecule `CCC1(O)CCCN(c2nc(C(C)(C)C)nc3c2cnn3C)C1` (centres undefined), the “Percent Effect” value is listed as -1.49%.

With `CCn1nc(C)c2nnn(CC(=O)Nc3cccc(Cl)c3)c(=O)c21`, the “Percent Effect” value is recorded as -0.8024%.

Turning to `COC1COC2(CCN(C(=O)c3ccccc3F)CC2)C1` (centres undefined), the “Percent Effect” value is listed as 91.89%.

As to `O=C(NCCCOc1cccnc1)c1cn(CCc2ccccc2)nn1`, the “Percent Effect” value is on record as -0.6541%.

`Cc1cc(C(=O)N2CCOC[C@H](Oc3cnccn3)C2)c(C(F)(F)F)o1`: the “Percent Effect” value was 1.166%.

Consider `O=C(NCC1CC1)c1cnc(-c2ccccc2)nc1`, for which the “Percent Effect” value came to -4.836%.

`Cc1cc(C(=O)N2CCC(NC(=O)c3cccnc3)CC2)c(C)o1`: the “Percent Effect” value is given as -8.9%.

As for `CCc1cc(N[C@H](C(N)=O)C(C)C)n2nc(C)c(C)c2n1`, the “Percent Effect” value was -4.879%.

As to `CS(=O)(=O)N1CCC(C(=O)N2CCN(Cc3cccc(Cl)c3)CC2)CC1`, the “Percent Effect” value was -5.012%.

With `COc1ccc(Oc2ccc(CNC(=O)C3CCS(=O)(=O)C3)cn2)cc1` (centres undefined), the “Percent Effect” value is recorded as -6.307%.

As for `CCn1c(C)cc(C(=O)N2CCCC(n3ccnc3C)C2)c1C` (centres undefined), the “Percent Effect” value is listed as 101.9%.

With `N#Cc1ccccc1NC(=O)c1ccc2c(c1)OCO2`, the “Percent Effect” value is 136.5%.

For the molecule `Cl.O=C(Nc1ccccc1F)C1=NOC2(CCNCC2)C1`, the “Percent Effect” value came to 2.616%.

In the case of `CCN(CC1CCOC1)C(=O)NCc1nnc2n1CCCCC2` (centres undefined), the “Percent Effect” value stood at 91.82%.

For `CN(Cc1nc(CC2CC2)no1)CC1COc2ccccc2O1` (centres undefined), the “Percent Effect” value is -4.512%.

Regarding `CC(C(=O)Nc1ccc(N2CCCC2)nc1)n1cccn1` (centres undefined), the “Percent Effect” value came to 93.36%.

On to `COc1ccc2c(c1)OCC(Cc1cncc(N)c1)C2` (centres undefined), for which the “Percent Effect” value was determined as -0.2819%.
